High-throughput results as filed in PubChem.
A selection: hits, their analogues and other compounds. The true share with any hit is near 5.3%.
BAZ2B block: inhibitors of human BAZ2B bromodomain; AlphaScreen BAZ2B-H3K14Ac peptide displacement; Potency, µM (titrated, usually from 114 µM), without a hit: at the highest dose activity change, negative = inhibition, usual class: inhibitors; 4.4% of 360,000 active; Q9UIF8; further: potency means the concentration at half of the fitted maximal effect; on the % scale 0 is the no-effect control and ±100 the full control effect; nearly all actives have a fitted effect of over 60% in size
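AlphaScreen displacement: compounds (up to 110uM) incubated 30 min at room temperature with a preformed 50 nM BAZ2B/50 nM biotinylated H3K14Ac peptide complex in PBS pH 7.4 with Tween-20. Donor and acceptor beads at 10 ug/mL final added, 20 min light-protected before reading.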
HP1b chromo inh: blocks HP1-beta chromodomain binding to methylated histone tails; P83916; AlphaScreen HP1-beta / biotin-H3K9me3 peptide binding; Potency, µM (top dose mostly 114 µM), without a hit: at the top dose activity change, negative = inhibition, actives largely listed as inhibitors; 0.56% of 390,000 active; AID 540317; further: potency means the concentration at half of the fitted maximal effect; nearly all actives have a fitted effect of over 70% in size
Target sequence (P83916 whole entry, looked up): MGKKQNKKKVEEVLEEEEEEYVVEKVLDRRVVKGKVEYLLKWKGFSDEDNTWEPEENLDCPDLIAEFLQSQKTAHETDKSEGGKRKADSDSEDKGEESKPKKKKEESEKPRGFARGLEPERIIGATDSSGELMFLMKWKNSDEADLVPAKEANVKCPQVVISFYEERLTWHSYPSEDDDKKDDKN
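AlphaScreen: HP1-beta (50 nM) preformed 30 min with biotin-H3(1-18)K9me3 peptide (50 nM) in PBS pH 7.4, 0.01% Tween-20. Compound added for 30 min at RT, then streptavidin donor/nickel chelate acceptor beads (10 ug/mL) for 30 min.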
TDP1 block: TDP1 (human) enzyme inhibition | Q9NUW8 | recombinant TDP1, AlphaScreen DNA substrate cleavage | Potency, µM (top dose mostly 130 µM), inactives show at the highest dose activity change, negative = inhibition, usual class: inhibitors | 0.28% of 350,000 active | AID 485290; further: potency means the concentration at half of the fitted maximal effect; on the % scale 0 is the no-effect control and ±100 the full control effect; nearly all actives have a fitted effect of over 40% in size
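E. coli-derived human Tdp1, 1 nM final. Cpd preinc 15 min RT; substrate 15 nM final, 5 min RT; AS bead mix 10 ug/ml final, 10 min RT. Signal loss = tyrosine-FITC cleavage. No-enzyme wells = max signal.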
Six1-Eya2 inh: inhibitors of human Six1/Eya2 interaction. Q15475+O00167. AlphaScreen GST-Six1/His-Eya2 binding, biochemical; hits give low values. activity change, % (test concentration not listed). 0.56% of 360,000 active. AID 651725; in the data active means activity change below about -65%; inconclusive means mostly about -30% to -63%; further: on the % scale 0 is the no-effect control and ±100 the full control effect
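GST-Six1 + His-Eya2 (5X stock: 250/500 nM); Tris pH 8.0, 300 mM NaCl, 0.05% BSA, 0.02% Tween 20; GSH donor/Ni acceptor beads; 1 h 37 °C dark; AlphaScreen readout.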
CtBP-E1A blk: CtBP/E1A binding inhibition; 0.49% of 340,000 active; AlphaScreen GST-E1A/His-CtBP binding, 1536-well; hits give low values; activity change, % (no concentration beside the values); in the data active means activity change below about -65%; inconclusive means mostly about -30% to -63%; further: on the % scale 0 is the no-effect control and ±100 the full control effect
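Protein mix (5X: 125 nM each GST-E1A, His-CtBP) was incubated with pinned compound 2 h at 37 deg C in dark, in 50 mM Tris pH 8.0 buffer with 300 mM NaCl. Glutathione donor and nickel acceptor beads followed; AlphaScreen signal read after 1 h.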
JMJD2A Tudor: JMJD2A Tudor domain (human) inhibition; O75164; AlphaScreen JMJD2A-Tudor / H3K4me3 peptide binding; Potency, µM (doses to about 114 µM), for the others: at the top dose activity change, negative = inhibition, most hits filed as inhibitors; 4.4% of 390,000 active; further: potency means the concentration at half of the fitted maximal effect; on the % scale 0 is the no-effect control and ±100 the full control effect; nearly all actives have a fitted effect of over 50% in size
* = called active by the depositor; ! = not confirmed by another sample; [ ] = dose if it differs, or a comment. Unless noted, the call rests on the fitted dose curve; in most records, active means well fitted inhibition curve with a large enough effect; inconclusive means small, poorly fitted or top-dose-only effect; inactive means no such curve, though single readings can be large or run the other way.

Screening CN(Cc1cn(-c2ccccc2)nc1-c1cc2ccccc2o1)C(=O)CCC(=O)O returned BAZ2B block -22%, HP1b chromo inh -23%, TDP1 block 3%, Six1-Eya2 inh -13, CtBP-E1A blk -4 and JMJD2A Tudor 32µM*.
For O=[N+]([O-])c1cc2c(c3cccnc13)COCO2 the results were HP1b chromo inh inconclusive, Six1-Eya2 inh inconclusive, CtBP-E1A blk 14 and JMJD2A Tudor 25µM*.
CC(C)c1ccc(CN(C(=O)C2COc3ccccc3O2)C2CCS(=O)(=O)C2)cc1 (stereo not drawn) was read as BAZ2B block -7%, HP1b chromo inh 6%, TDP1 block 5%, Six1-Eya2 inh -2, CtBP-E1A blk -4 and JMJD2A Tudor -19%.
`Cc1nc(NC(=O)COC(=O)/C=C/c2ccco2)c(Cl)cc1Cl` gave BAZ2B block -31%, HP1b chromo inh 22%, Six1-Eya2 inh -3, CtBP-E1A blk 3 and JMJD2A Tudor -22%.
For NC(=NCc1ccc(Cl)c(Cl)c1)NC(=O)c1nc(Cl)c(N)nc1N the results were TDP1 block 11%[56.1 µM].
`Cc1nc(-c2ccc([S+](=O)([O-])N3CCN([S+](=O)([O-])c4c(F)cccc4F)CC3)s2)cs1` gave JMJD2A Tudor -10%.
`O=[N+]([O-])c1ccc(O)c(/C=N/Nc2ncnc3c2cnn3-c2ccccc2)c1` gave BAZ2B block inconclusive, HP1b chromo inh -10%, Six1-Eya2 inh -14, CtBP-E1A blk inconclusive and JMJD2A Tudor 79µM*.
`CCCOC(=O)c1cc(-c2ccc(C=O)o2)ccc1Cl` gave BAZ2B block 2%, HP1b chromo inh 11%, TDP1 block -3%, Six1-Eya2 inh -7, CtBP-E1A blk -5 and JMJD2A Tudor -3%.
For COC(=O)/C(=C\C(=O)c1ccccc1)Nc1ccc(OC)cc1 the results were BAZ2B block 40µM*, HP1b chromo inh inconclusive, TDP1 block 6%, Six1-Eya2 inh -22, CtBP-E1A blk -22 and JMJD2A Tudor 35µM*.
For CCCCOP(=O)(c1ccc(N(C)C)cc1)C(O)c1ccc(N(C)C)cc1 (stereo not drawn) the results were BAZ2B block inconclusive, HP1b chromo inh -4%, Six1-Eya2 inh -8, CtBP-E1A blk -11 and JMJD2A Tudor 5µM*.
Screening [O-][n+]1c2ccccc2[n+]([O-])c2cc(O)ccc21 returned BAZ2B block 40µM*, HP1b chromo inh 45µM*, Six1-Eya2 inh inconclusive, CtBP-E1A blk -14 and JMJD2A Tudor 79µM*.
COc1ccc(-c2cn[nH]c2N)c(OC)c1 was read as BAZ2B block -10%, HP1b chromo inh 18%, TDP1 block 6%, Six1-Eya2 inh -1, CtBP-E1A blk -1 and JMJD2A Tudor -31%.
CN1CCC(OC(c2ccccc2)c2ccccc2)CC1 was read as BAZ2B block 4%, HP1b chromo inh 29%, TDP1 block -6%[56.1 µM], Six1-Eya2 inh -2, CtBP-E1A blk -3 and JMJD2A Tudor -3%.
Cc1ccc(SCc2cc(=O)c3c(=O)n(-c4ccccc4)[nH]c3[nH]2)cc1 was read as BAZ2B block 28µM*, HP1b chromo inh inconclusive, TDP1 block 11%, Six1-Eya2 inh -16, CtBP-E1A blk -13 and JMJD2A Tudor inconclusive.
O=C(CN1N=C(c2ccc(Cl)cc2)CCC1=O)NCc1ccc(F)cc1 was read as BAZ2B block 2%, HP1b chromo inh 16%, TDP1 block 10% and JMJD2A Tudor -13%.
CCCCNC(=O)c1sc(=S)n2c1[nH]c(=O)c1ccccc12 was read as BAZ2B block 50µM*, HP1b chromo inh -32%, TDP1 block 1%, Six1-Eya2 inh -23, CtBP-E1A blk -12 and JMJD2A Tudor 79µM*.
`Cc1ccc(C2C3=C(CC(C)(C)CC3=O)Nc3onc(C)c32)cc1` (stereo not drawn) gave BAZ2B block inconclusive, HP1b chromo inh 48%, TDP1 block 5%, Six1-Eya2 inh 6, CtBP-E1A blk -8 and JMJD2A Tudor 3%.
For Cc1ccc(N2CCN(C(=O)c3cc(-c4ccc(F)cc4)[nH]c3C)CC2C)cc1 (stereo not drawn) the results were BAZ2B block 45µM*, HP1b chromo inh inconclusive, Six1-Eya2 inh -29, CtBP-E1A blk -20 and JMJD2A Tudor inconclusive.
CCC(=O)NNC(=S)NC(=O)c1ccc(C)cc1 was read as BAZ2B block 14%, HP1b chromo inh 24%, TDP1 block 4%, Six1-Eya2 inh 1, CtBP-E1A blk -24 and JMJD2A Tudor inconclusive.
For Cc1cccc(-c2nc(CN3CCCC(C(=O)NCc4ccc(Cl)cc4)C3)c(C)o2)c1 (stereo not drawn) the results were BAZ2B block inconclusive, HP1b chromo inh -3%, TDP1 block 10% and JMJD2A Tudor inconclusive.
`O=C(O)COc1ccc(-c2nccc(-c3ccccn3)n2)cc1` gave BAZ2B block 79µM*, HP1b chromo inh inconclusive, TDP1 block 7%, Six1-Eya2 inh -12 and JMJD2A Tudor -34%[11.4 µM].
Screening COc1ccc(NC(c2ccccc2)c2ccncc2)cc1 (stereo not drawn) returned BAZ2B block 71µM*, HP1b chromo inh 8%, Six1-Eya2 inh 3, CtBP-E1A blk 5 and JMJD2A Tudor 45µM*.
`O=C(CC(c1ccccc1)c1ccccc1)Nc1ncn[nH]1` gave BAZ2B block 79µM*, HP1b chromo inh 36%, TDP1 block 6%, Six1-Eya2 inh inconclusive, CtBP-E1A blk inconclusive and JMJD2A Tudor -22%.
`O=C(COC(=O)/C=C/c1ccco1)Nc1ncc(Cl)cc1Cl` gave BAZ2B block 50µM*, HP1b chromo inh -9%, TDP1 block 20µM*, Six1-Eya2 inh -7 and JMJD2A Tudor inconclusive.
Screening CCOc1cc(CN2CCN(c3ccc(C(C)=O)cc3)CC2)ccc1OC returned BAZ2B block 56µM*, HP1b chromo inh inconclusive, TDP1 block 0%, Six1-Eya2 inh -4, CtBP-E1A blk -15 and JMJD2A Tudor 1.4µM*.
For CC(=O)O[C@H]1C2=CO[C@H](C)[C@H]3[C@H]4C5=C([C@H](O)[C@H]6O[C@@H]6C5=O)[C@H](O[C@H]4C)[C@@]23C(=O)[C@H]2O[C@@H]21 the results were TDP1 block 1%[21 µM].
For Cc1ccc(O)c(C(=O)/C=C/c2ccc3c(c2)OCCCO3)c1 the results were BAZ2B block 28µM*, HP1b chromo inh inconclusive, TDP1 block 8%, Six1-Eya2 inh 3, CtBP-E1A blk 2 and JMJD2A Tudor 16µM*.
CCC(C)NCCOCCSc1ccc(Cl)cc1 (stereo not drawn) was read as BAZ2B block 79µM*, HP1b chromo inh inconclusive, TDP1 block -4%, Six1-Eya2 inh 0, CtBP-E1A blk -3 and JMJD2A Tudor 3.5µM*.
Screening COc1ccccc1CCNC(=O)Cc1c(C)c2ccc(O)cc2oc1=O returned BAZ2B block -3%, HP1b chromo inh 3%, TDP1 block 9% and JMJD2A Tudor -11%.
